Assay outcomes deposited in PubChem BioAssay by National Center for Advancing Translational Sciences (NCATS).
ATXN2 expr inh – inhibitors of ATXN2 expression | HEK-293 ATXN2-luciferase reporter, luminescence, 24 h | Potency, µM (series often up to 57 µM), without a hit: at the top dose activity change, negative = inhibition, actives largely listed as inhibitors | 360,000 compounds, 0.72% hits; further: on the % scale 0 is the no-effect control and ±100 the full control effect; nearly all actives have a fitted effect of over 55% in size
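qHTS (up to 57 uM final) was run with 24 h compound exposure of reporter cells at 37 °C. Each well was multiplexed: SteadyGlo luminescence measured ATXN2-luciferase expression after a fluorogenic Gly-Phe-AFC viability readout (25 uM final).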
ATXN viability – viability counter-screen for ATXN expression inhibitors; S2 cells (HEK-293 line with an ATXN2-luciferase reporter) viability, CellTiter-Fluor protease fluorescence, 24 h; 400,000 compounds, 0.49% hits; AID 651635; Potency, µM (titrated, usually from 56.7 µM), actives largely listed as cytotoxic; further: nearly all actives have a fitted effect of over 40% in size
Nrf2 inh – blocks Nrf2 signaling; A549 ARE-Fluc reporter, luciferase luminescence, 18-24 h; Potency, µM (series often up to 46 µM), for the others: top-dose activity change, negative = inhibition, usual class: inhibitors; 360,000 compounds, 2.1% hits; AID 504444; further: on the % scale 0 is the no-effect control and ±100 the full control effect; nearly all actives have a fitted effect of over 60% in size
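Quantitative HTS in A549 cells stably bearing an antioxidant response element-firefly luciferase construct. Inhibition of Nrf2-driven transcription was scored by luminescence after 18-24 h of compound exposure at 37 °C.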
HepG2 tox – HepG2 cytotoxicity, counter-screen for TGF-b inhibitors | HepG2 CAGA-GFP viability, ATP luminescence, 18 h | Potency, µM (titrated, usually from 46.1 µM), inactives show at the highest dose activity change, negative = cytotoxicity, most hits filed as cytotoxic | 410,000 compounds, 0.76% hits
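HepG2 CAGA-GFP cells (1000/well, DMEM with 1% FBS) received compound, then TGF-beta at 500 pg/mL final, and were incubated 18 hours at 37 degrees C. Viability was read by CellTiter-Glo luminescence. Media-only wells were set as complete cell-killing and DMSO as no toxicity.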
TGFb inhibitor – blocks TGF-b signaling. HepG2 CAGA-GFP TGF-b/SMAD3 reporter, GFP fluorescence, 18 h; TGF-beta stimulated, 500 pg/mL final. Potency, µM (top dose mostly 46.1 µM), for the others: at the top dose activity, negative = inhibition, most hits filed as inhibitors. 410,000 compounds, 1.2% hits; further: on the % scale 0 is the no-effect control and ±100 the full control effect; nearly all actives have a fitted effect of over 65% in size
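Inhibition was scored as loss of TGF-beta-induced (500 pg/mL final, 18 hours, 37 degrees C) GFP in HEPG2 cells carrying a CAGA-GFP reporter, in DMEM with 1% FBS. Well GFP was summed per cell; Activity was normalised to unstimulated and stimulated DMSO wells, then concentration-response fitting.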
A549 tox – kills or reduces viability of A549 cells in Nrf2 counter-screen; 390,000 compounds, 0.16% hits; Potency, µM (doses to about 46 µM), for the others: top-dose activity change, negative = cytotoxicity, usual class: inhibitors; AID 504648; A549 ARE-Fluc cells, CellTiter-Fluor viability, 18-24 h; further: on the % scale 0 is the no-effect control and ±100 the full control effect
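A549 ARE-Fluc cells in 5% FBS OPTI-MEM, 5000 cells/well, rested 2 h then exposed to compounds in concentration-response for 18-24 h at 37 °C. Viability by CellTiter-Fluor fluorescence (Ex 405/Em 525) after 30 min; luciferase luminescence (BugLite, 15 min, RT) read afterwards.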
An asterisk follows results filed as active; i = inactive; ? = inconclusive; . = not tested or not shown; ! = repeats disagree. This is a sample that favours compounds with a hit; in the whole collection about 3.8% have one here. The call rests on the fitted dose curve; in most records, active means well fitted curve in the direction sought with a large enough effect; inconclusive means small, poorly fitted or top-dose-only effect, or another doubt; inactive means no such curve, though single readings can be large; an effect the other way counts as inactive or inconclusive. Potency means the concentration at half of the fitted maximal effect.

SMILES	ATXN2 expr inh	ATXN viability	Nrf2 inh	HepG2 tox	TGFb inhibitor	A549 tox
COC1/C=C/C=C(\C)Cc2cc(O)c(Cl)c(c2)N(C)C(=O)CC(OC(=O)C(C)C)C2(C)OC2C(C)C2CC1(O)NC(=O)O2 (stereo unspecified)	?	?	8.2µM*	-5.4%	?	?
c1ccc(CNc2c3c(nc4ccccc24)CCC3)cc1	17.8µM*	?	-1.9%	-28.5%	?	-8.7%
CCOC(=O)[C@]12Cc3cc(Cl)ccc3[C@H]1N(Cc1ccccc1)C(=O)c1ccccc12	-24.5%	i	?	-14.3%	?	?
CN(C)S(=O)(=O)c1ccc(C(=O)NNc2nc(-c3ccccc3)c3cc(Br)ccc3n2)cc1	-15.2%	i	13µM*	-26.2%	6.4%	-20.3%
CC(=O)N1CCc2cc(S(=O)(=O)N3CCN(c4ccc(C)cc4)C(C)C3)ccc21 (stereo unspecified)	-29.5%	i	16.4µM*	-18.8%	-67.9%	-17.0%
CCN(CC)C(=O)c1ccc(C2=CC3(CCNCC3)Oc3cccc(O)c32)cc1	-4.1%	.	.	.	.	.
C[C@@H]1CC2=CC(=O)CC[C@@H]2[C@H]2CC[C@@]3(C)[C@@H](CC[C@]3(C)O)[C@@H]21	-9.9%	i	.	.	.	.
CC(C)CCOP(=O)(c1ccc(N(C)C)cc1)C(O)c1ccc(Cl)cc1Cl (stereo unspecified)	0.0%	?	?	-169.7%	?	?
C[C@@H]1CN([C@H](C)CO)C(=O)CCCn2cc(nn2)CO[C@H]1CN(C)C(=O)Oc1cccc2ccccc12	-1.9%	i	.	10µM*	?	.
O=c1[nH]c2ccccc2n1C1CCN(C(c2ccccc2OC(F)(F)F)c2nnnn2Cc2ccccc2)CC1 (stereo unspecified)	17.8µM*	10µM*	.	-38.6%	11.2µM*	.
CC[C@H](CO)NC(=O)[C@H]1C=C2c3cccc4[nH]cc(c34)C[C@@H]2N(C)C1	.	i	.	.	.	.
C[C@@H]1CNC(=O)c2c(C(=O)Nc3cccc(Cl)c3)ncn21	-12.4%	?	.	-7.7%	?	.
CCCCCn1c(=O)c(C(=O)Nc2cc(C)ccn2)c(O)c2ccccc21	2.6%	?	2.7%	-2.2%	13.4%	-0.7%
O=[N+]([O-])/N=C1\NCCN1Cc1ccc(Cl)nc1	7.8%	i	.	.	.	.
COc1cccc(N2CCN(C(=O)Cn3c(=O)oc4ccccc43)CC2)c1	-8.9%	i	-23.7%	-23.9%	-2.3%	7.7%
O=C(NCc1ccc(Cl)cc1)C1CCCN(C(=O)c2cnn(-c3ccc(F)cc3)c2-n2cccc2)C1 (stereo unspecified)	.	.	?	-28.3%	0.0%	-10.7%
CC(N)C(=O)NC1C2C(=C(O)CC(O)C2O)C(=O)OC1(C)C(Cl)Cl (stereo unspecified)	1.5µM*	?	1.64µM*	-3.6%	?	2.06µM*
COC(=O)c1ccc(CSc2nc3c(cnn3-c3ccc(C)cc3)c(=O)[nH]2)o1	-0.3%	i	23.1µM*	1.5%	-1.7%	-1.3%
C[C@H](CO)N1C[C@H](C)[C@@H](CN(C)Cc2ccc(-c3ccccc3)cc2)Oc2c(NC(=O)c3ccncc3)cccc2C1=O	?	?	20.6µM*	-3.2%	?	-18.6%
O=C(CN1CCN(c2ncc(C(F)(F)F)cc2Cl)CC1)N1CCN(c2ncc(C(F)(F)F)cc2Cl)CC1	-28.4%	?	11.2µM*	-18.0%	-18.7%	?
c1ccc2c(c1)OCC(C1=NCCN1)O2 (stereo unspecified)	?	12.6µM*!	-6.4%	-65.9%	?	-6.4%
CCc1ccc(-c2nc(CN3CCCC(C(=O)NCc4ccc(C)cc4)C3)c(C)o2)cc1 (stereo unspecified)	3.1%	i	13.8%	-13.9%	?	-10.7%
Cc1occc1C(=O)Nc1cccc(-c2nc(CNC(=O)c3cccc(C#CC(C)(C)O)c3)c(C)o2)c1	.	31.6µM*	.	.	.	.
Cc1ccc(CN2Cc3ccc(Br)cc3-n3nncc3C2)cc1	-12.7%	?	.	-13.4%	?	.
COc1cccc(NC(=O)C2CCN(c3nnc(C)c4c(C)n(-c5ccccc5)nc34)CC2)c1	?	?	.	-37.6%	?	-19.0%
SMILES	ATXN2 expr inh	ATXN viability	Nrf2 inh	HepG2 tox	TGFb inhibitor	A549 tox
Nc1ccc2ccccc2c1	26.0%	i	?	5.2%	5.1%	-0.8%
Cc1ccc(NC(=O)C2CCCN(C(=O)c3cnn(-c4ccccc4)c3-n3cccc3)C2)cc1 (stereo unspecified)	-9.6%	i	13µM*	-9.4%	?	-6.1%
CCOC(=O)[C@]12Cc3cc(OC)ccc3[C@H]1N(CC(=O)OC)C(=O)c1cc(OC)ccc12	20µM*	12.6µM*	.	.	.	.
CC(C)(C)NCC(O)c1cc(Cl)c(N)c(C(F)(F)F)c1 (stereo unspecified)	3.1%	?	.	.	.	.
COc1cccc(CN2CCC(n3nccc3NC(=O)CCOc3ccccc3)CC2)c1O	-18.4%	i	?	-40.2%	-11.1%	-13.7%
COc1ccc(NP(=O)(Oc2cccc(C)c2)Oc2cccc(C)c2)cc1OC	.	i	?	-43.4%	15.8µM*	-1.3%
O=C(N/N=C\c1ccc(COc2ccc([N+](=O)[O-])cc2)o1)c1cccc(Cl)c1	-18.6%	i	?	-21.8%	-14.9%	-13.4%
C[C@]12CC[C@H](O)C[C@@H]1CC[C@@H]1[C@@H]2CC[C@]2(C)C(=O)CC[C@@H]12	-0.1%	i	-5.2%	-7.3%	6.0%	9.5%
C[C@]12CC[C@H](O)CC1=CCC1C2CC[C@@]2(C)C1C[C@@H]1CC(=O)O[C@@H]12 (stereo partly specified)	-1.8%	i	18.4µM*	-12.0%	-0.7%	3.1%
CCn1cc(C(=O)NCCc2ccc(OC)c(OC)c2)c(=O)c2cc(S(=O)(=O)N(C)C3CCCCC3)ccc21	?	.	?	-5.2%	?	-19.2%
Cc1[nH]ccc2c1[nH]c1cc(=O)ccc12	-20.0%	i	?	-41.1%	0.0%	-5.4%
Clc1ccc(C(c2ccc(Cl)cc2)n2cc[n+](CC(OCc3ccc(Cl)cc3Cl)c3ccc(Cl)cc3Cl)c2)cc1 (stereo unspecified)	28.2µM*!	17.8µM*	?	12.6µM*	17.8µM*	?
O=S(=O)(c1ccc(Cl)cc1)N1CCC(n2cnc3cc(C(F)(F)F)ccc32)CC1	?	i	?	-16.9%	0.0%	-10.7%
CO[C@H]1CCC(O[C@H]2C[C@H]([C@]3(C)CC[C@]4(C[C@H](O)[C@@H](C)[C@@H]([C@@H](C)C=C(C)C(=O)[C@H](C)C[C@H](C)C(=O)O)O4)O3)O[C@]3(O[C@@H]([C@H]4O[C@@](O)(CO)[C@H](C)C[C@H]4C)C[C@H]3C)[C@H]2C)O[C@H]1C (stereo partly specified)	3.06µM*	.	.	.	.	.
CCCCCN=C(N)N/N=C/c1c[nH]c2ccc(OC)cc12	5.62µM*!	17.8µM*	?	15.8µM*	?	?
COc1ccccc1NC(=O)c1cn(CCC#N)nc1-c1cccc(Cl)c1	.	?	?	-9.5%	-1.2%	1.3%
Cc1ccc(C(=O)N[C@@H](C)CN2C3=NC[C@H](Cc4ccccc4)N3C[C@H]2Cc2ccc(O)cc2)cc1Br	25.1µM*	.	?	11.2µM*	12.6µM*	?
Cc1ccc(C(=O)N[C@@H](C)CN2C3=NC[C@@H](Cc4ccccc4)N3C[C@H]2Cc2ccc(O)cc2)cc1Br	?	25.1µM*	22.5%	-103.1%	?	-7.7%
C=CCC1(C(C)CC)C(=O)NC(=O)NC1=O (stereo unspecified)	2.6%	i	.	.	.	.
